# Data: PubChem BioAssay (NCI)
# This is part of a sample that, as a whole, favours compounds with a hit. Of some 83,000 tested, about 20% had one in any assay.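 Percent growth is the endpoint: 0 to 100 indicates growth inhibition (40 means 60% inhibition), 0 means no net growth, and negative values indicate cell death.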 A number with no mark means an inactive call. Activity calls are given as the source filed them.
# Tested on: HCC-2998 colon
# Test: NCI-60 one-dose screen, 48 h (100 = growth as untreated, 0 = no growth, -100 = all killed)
# Details: 10 µM unless noted
# Experimental: Growth inhibition of the HCC-2998 human tumor cell line is measured as a screen for anti-cancer activity. Cells are grown in 96 well plates and exposed to the test compound for 48 hours. Compounds are tested at a single concentration, which is 10^-5 M for most compounds. The reported endpoint is percent growth (GI% or GIPRCNT), where numbers from 0 - 100% represent growth inhibition, and numbers from -100% - 0 represent cell death. For example, a value of 40 represents 60% growth inhibition. A value of 0 means no net growth occurred over the course of the experiment. A value of -40 indicates 40% of cells at the beginning of the experiment died by the end of the experiment. A value of -100 means all cells are dead at the end of the experiment.
# NCI-60 Human Tumor Cell Lines Screen was performed using the standard one-dose NCI protocol, which is described in more detail at https://dtp.cancer.gov/discovery_development/nci-60/default.htm.
# Compounds with GIPRCNT values below 10 were considered active. Activity score was based on GIPRCNT using the following formula: […]
# Score is 0 for GIPRCNT values of 100 or above, 50 for GIPRCNT values of 0, and 100 for GIPRCNT values of -100.
row,Compound,growth
1,N/C(=N\c1nc2ccc([N+](=O)[O-])cc2s1)C(Cl)(Cl)Cl,74%
2,COc1cc(/C=C/C(=O)c2ccc(NC(=O)CSc3nnc(-c4ccc5nc(-c6ccccc6)[nH]c5c4)o3)cc2)cc(OC)c1OC,111%
3,Oc1ccc(CSc2nnc(-c3ccncc3)n2-c2ccccc2)c2cccnc12,35.9%
4,O=C(NNc1nc2cc(F)ccc2n2cncc12)c1cnccn1,19.9%
5,Cc1nn(-c2ccc(Br)cc2)c2nc(CCl)[nH]c(=O)c12,105%
6,COc1ccc(N2CCN(C(=O)CSc3ccc(-c4nc5cc(C)c(C)cc5[nH]4)cn3)CC2)cc1,94.2%
7,C/C(=N\NC(=S)Nc1ccc(Br)cc1)c1cc2ccccc2oc1=O,29.8%
8,Cc1ccc(-n2cc(/C=C/C(=O)c3ccc(S(C)(=O)=O)cc3)c(-c3ccc(S(C)(=O)=O)cc3)n2)cc1,107%
9,CC1=C2C(=C[C@@](C)(COS(N)(=O)=O)[C@@H]2O)C(=O)[C@](C)(O)C12CC2,61.7%
10,O=C(Nc1ccc(Cl)cc1)Nc1nc2ccc([N+](=O)[O-])cc2s1,-27.6% (active)
11,COc1cnc2c(c1)C(=O)c1c-2n(CCCNCC2CC2)c(=O)c2cc(F)ccc12,-41% (active)
12,O=C(CCCCCCN1CC(=O)N2[C@@H](c3ccccc3)c3[nH]c4ccccc4c3C[C@H]2C1=O)NO,85.8%
13,CC(C)=CCc1c2c(c(O)c3c1O[C@]14C(=C[C@@H]5C[C@H]1C(C)(C)O[C@@]4(C/C=C(/C)C(=O)O)C5=O)C3=O)CC(O)C(C)(C)O2 (stereo not given in full),-84.7% (active)
14,Clc1ccc(-c2csc(Nc3cccc(Nc4csc(-c5ccc(Cl)cc5)n4)c3)n2)cc1,89.3%
15,C#C[C@]1(O)CC[C@H]2[C@@H]3CC=C4c5sc(Nc6cccc(C)n6)nc5CC[C@]4(C)[C@H]3CC[C@@]21C,47.5%
16,Cc1ccc(C2CC(c3ccc(Nc4nc(NCCO)nc(Nc5ccc(Cl)cc5)n4)cc3)=Nc3c(N)nc(N)nc3N2)cc1 (stereo not given),-65.3% (active)
17,NS(=O)(=O)c1ccc(Nc2nc(N/N=C/c3ccc(F)cc3)nc(Nc3ccccc3)n2)cc1,55.4%
18,Oc1ccc(CSc2nnc(-c3ccccc3)n2-c2ccccc2)c2cccnc12,26.9%
19,COc1cc([C@H]2OC[C@H]3[C@@H]2CO[C@@H]3c2ccc(O)c(OC)c2)ccc1O,96%
20,COc1ccc(OC)c(NC2=C(Cl)C(=O)C(C)=C(C)C2=O)c1,108%

row,Compound,growth
1,O=C1c2c(c3c4cc(Br)ccc4[nH]c3c3ccc4ccccc4c23)C(=O)N1CCN1CCCCC1,2.69% (active)
2,COc1cc(C2CC(c3ccc(Nc4nc(NCCO)nc(Nc5ccc(Cl)cc5)n4)cc3)=Nc3c(N)nc(N)nc3N2)cc(OC)c1OC (stereo not given),94.5%
3,CCc1ccc(NC(=O)N[C@@H](Cc2cccc(F)c2)C(=O)N[C@@H]2C(=O)N3CCC[C@H]3C(=O)N3CCCC[C@H]3C(=O)N[C@@H](CO)C(=O)N3C[C@H](C)C[C@H]3C(=O)O[C@H]2C)c(F)c1,24.1%
4,N/C(=N\OC(=O)CSc1nc2ccccc2s1)c1ccc2ccccc2c1,107%
5,Oc1ccccc1-c1nnc(SCc2ccc(O)c3ncccc23)o1,46%
6,COC(=O)c1c(C(=O)OC)c2n(CC(=O)Nc3cccc4cccnc34)c3ccccc3n2c1C(=O)c1ccc(C)cc1,103%
7,CCOC(=O)c1c(NCC(=O)Nc2cccc(Cl)c2)sc2c1CCCC2,103%
8,NS(=O)(=O)Oc1ccc2nc(Nc3ccc(F)c(F)c3)ccc2c1,90.3%
9,COc1cc2cc(Oc3ccc(NC(=O)Nc4cc(C(F)(F)F)cc(C(F)(F)F)c4)cc3)c(C)nc2cc1OCCN(C)C,103%
10,O=C(CN1CCN(c2cc(=O)n(-c3ccccc3)c3ccccc23)CC1)Nc1ccc([N+](=O)[O-])cc1,105%
11,CCOC(=O)c1c(NC(=O)c2ccc(F)cc2F)sc2c1CCC(=O)C2,107%
12,CC(=O)Nc1ccc(NC(=O)Nc2cccc(-c3nc(-c4ccc(NC(=O)c5cccs5)cc4Cl)no3)c2)cc1C(F)(F)F,-65.1% (active)
13,C/C(=C(/c1ccc(O)cc1)c1ccc(OCCN2CCCC2)cc1)c1ccc(Cl)cc1,17.2%
14,COc1cc(/C=C2\SC(=O)NC2=O)ccc1OCC(=O)Nc1ccc(C(=O)/C=C/c2cc3ccccc3nc2Cl)cc1,103%
15,O=C(COc1cccc2cccnc12)Nc1ccc(C(=O)/C=C/c2ccc(Cl)cc2)cc1,102%
16,C=C(C)[C@@H]1CC[C@]2(COS(C)(=O)=O)CC[C@]3(C)[C@H](CC[C@@H]4[C@@]5(C)CCCNC(C)(C)[C@@H]5CC[C@]43C)[C@@H]12,16.4%
17,C(=C(\C1=NCCN1)n1cnc2ccccc21)/c1ccc2ccccc2c1,71.5%
18,O=c1[nH]c(CNc2ccc(NCc3c(-c4ccccc4)no[n+]3[O-])cc2)nc2c1cnn2-c1ccccc1,84.4%
19,CC[C@H](C)[C@H]1NC(=O)[C@@H]([C@H](O)C(C)C)NC(=O)[C@@H](C)N(C)C(=O)[C@H](C)N(C)C(=O)[C@H](CC(C)C)NC(=O)[C@H](CC(C)C)N(C)C(=O)[C@H](C)N(C)C1=O,2.12% (active)
20,O=C(Nc1cccc(-c2nc(-c3ccc(NC(=O)c4cccnc4)cc3Cl)no2)c1)Nc1ccc(NC(=O)C2CC2)c(C(F)(F)F)c1,-69.6% (active)
